PubChem BioAssay
Activity calls are given as the source filed them.

How the values were obtained:
[1] = molecular target: Albumin (Bos taurus) (UniProt P02769); assay: compounds binding labelled BSA control protein – biochemical, small-molecule microarray, Alexa647 label, 635/667 nm fluorescence, artefact control for SMM control protein annotation, profiling panel (AID 1118); details: BSA-A647 binding, fluorescence 635 nm, higher = more signal;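 also: score merges 667 nm emission intensity and signal-to-noise per printed compound spot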
[2] = probe aXIP binding to arrayed compounds – biochemical, NeuroSMM set, 635/667 nm fluorescence, primary screen (AID 1119); details: small-molecule microarray, higher = more signal, called active from +8 up or from −8 down;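 also: probe is the protein aXip251-270 applied at 1 µg/mL to compound-printed slides; binding of probe to printed compounds measured as 667 nm fluorescence plus signal to noise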
[3] = probe aNOTCH3 binding on compound microarray – biochemical, small-molecule microarray, 635/667 nm fluorescence, primary screen (AID 1120); details: higher = more signal;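 also: probe is a biotin-tagged antibody raised against NOTCH3 rather than NOTCH3 protein; score merges spot fluorescence near 667 nm with spot signal to noise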
[4] = probe aNOTCH2 binding on compound microarray – biochemical, small-molecule microarray, 635/667 nm fluorescence, primary screen (AID 1121); details: higher = more signal;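 also: score merges feature fluorescence read at 667 nm with its signal to noise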
[5] = molecular target: Carbonic anhydrase 2 (Homo sapiens) (UniProt P00918); assay: compounds binding carbonic anhydrase 2 – biochemical, small-molecule microarray, Alexa647-labelled CAII, profiling panel (AID 1122); details: CAII-A647 binding fluorescence, higher = more signal
[6] = COS7 lysate on small-molecule microarray, probe aHis, 635 nm (AID 1123); details: COS7 cell lysate, fluorescence, higher = more signal;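 also: z-score combines 667nm fluorescence intensity with signal-to-noise per printed compound spot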
[7] = probe aLAP1 signal on lysate-treated microarray – cell lysate, small-molecule microarray, COS7 lysate, primary screen (AID 1124); details: probe aLAP1, fluorescence, higher = more signal;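 also: lysate comes from COS7 cells expressing LAP1 and is applied at 0.3 µg/mL; score merges spot fluorescence near 667 nm with signal-to-noise over triplicate slides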
[8] = system: Sam68 (KHDRBS1); assay: compounds binding KHDRBS1 protein – biochemical, small-molecule microarray, 635 nm fluorescence, primary screen (AID 1125); details: higher = more signal;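 also: score merges 667 nm channel intensity with signal to noise over triplicate slides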
[9] = system: Chordin-like protein 2 (CHRDL2); assay: compounds binding chordin-like 2 – biochemical, small-molecule microarray, 635 nm fluorescence, primary screen (AID 1126); details: fluorescence 635 nm, higher = more signal;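 also: printed compound slides probed with Chrdl2 protein at 4 µg/mL for 1 h at 4 C; score merges 667 nm emission intensity with signal to noise over three replicate slides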
[10] = molecular target: Concanavalin-A (Canavalia ensiformis) (UniProt P02866); assay: compounds binding concanavalin A lectin – biochemical, small-molecule microarray, Alexa647 label, 635 nm, artefact control for SMM control protein annotation, primary screen (AID 1127); details: ConA-A647 binding fluorescence, higher = more signal;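 also: z combines 667 nm emission intensity with signal-to-noise across three replicate slides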
[11] = compounds binding Alexa647 anti-His antibody – biochemical, small-molecule microarray, 635 nm fluorescence, artefact control for SMM control protein annotation, primary screen (AID 1128); details: higher = more signal;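 also: score merges feature fluorescence with signal-to-noise for each printed compound spot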
[12] = system: Human papillomavirus type 1a E7 protein (residues 1-88); assay: HPV1a E7 small-molecule binders, primary screen, biochemical, small-molecule microarray, residues 1-88, 635 nm (AID 1129); details: small-molecule microarray binding, fluorescence 635 nm; higher = more signal
[13] = molecular target: Focal adhesion kinase 1 (Homo sapiens) (UniProt Q05397); assay: PTK2 protein binding on printed compound slides – biochemical, small-molecule microarray, 635/667 nm fluorescence, BSA, DTT, primary screen (AID 1130); details: 635 nm fluorescence, higher = more signal;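 also: composite of spot emission at 667 nm and signal to noise over triplicate slides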
[14] = system: Fibrinogen (Alexa647-labelled); assay: Alexa647-fibrinogen binding to printed small molecules – biochemical, small-molecule microarray, 635/667 nm fluorescence, artefact control for SMM control-protein annotation, profiling panel (AID 1131); details: fibrinogen-A647 binding fluorescence, higher = more signal;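 also: z-score merges 667 nm fluorescence with per-spot signal-to-noise over triplicate slides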
[15] = molecular target: Follistatin (Homo sapiens) (UniProt P19883); assay: FST protein binding to printed compounds – biochemical, small-molecule microarray, 635/667 nm fluorescence, primary screen (AID 1132); details: 635 nm fluorescence, higher = more signal
[16] = molecular target: Fibroblast growth factor 2 (Homo sapiens) (UniProt P09038); assay: basic fibroblast growth factor binding to printed compounds – biochemical, small-molecule microarray, 635/667 nm fluorescence, primary screen (AID 1133); details: FGF2, fluorescence 635/667, higher = more signal
[17] = JC-1 mitochondrial potential readout, lung cancer cells – cell-based, A549, JC-1 fluorescence, basal, 24 h, 100 nL, profiling panel (AID 1138); details: higher = more signal;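 also: A549 lung adenocarcinoma cells under basal conditions with no added stimulus; test concentration not given here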
[18] = system: Lefty1; assay: Lefty1 protein binding to printed compounds – biochemical, small-molecule microarray, 635/667 nm fluorescence, primary screen (AID 1139); details: fluorescence 635/667, higher = more signal
[19] = system: wheat germ agglutinin (Triticum aestivum), Alexa647-labelled; assay: Alexa647-WGA lectin binding to printed small molecules – biochemical, small-molecule microarray, 635/667 nm fluorescence, artefact control for SMM control-protein annotation, profiling panel (AID 1140); details: WGA-A647 binding, 635 nm fluorescence, higher = more signal;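 also: score merges 667 nm feature emission with signal to noise over triplicate slides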
[20] = molecular target: Luciferin 4-monooxygenase (Photinus pyralis) (UniProt P08659); assay: inhibition of purified Photinus pyralis luciferase – biochemical, luminescence, purified enzyme, 2006 set, primary screen (AID 1141); details: purified firefly luciferase, SteadyGlo luminescence, 30 min; higher = more signal, called active from +8 up or from −8 down;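 also: cell-free assay with purified firefly luciferase at 100 ng per well in PBS; test concentration not given here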
Sequence of Luciferin 4-monooxygenase (Photinus pyralis) (P08659 whole entry, looked up): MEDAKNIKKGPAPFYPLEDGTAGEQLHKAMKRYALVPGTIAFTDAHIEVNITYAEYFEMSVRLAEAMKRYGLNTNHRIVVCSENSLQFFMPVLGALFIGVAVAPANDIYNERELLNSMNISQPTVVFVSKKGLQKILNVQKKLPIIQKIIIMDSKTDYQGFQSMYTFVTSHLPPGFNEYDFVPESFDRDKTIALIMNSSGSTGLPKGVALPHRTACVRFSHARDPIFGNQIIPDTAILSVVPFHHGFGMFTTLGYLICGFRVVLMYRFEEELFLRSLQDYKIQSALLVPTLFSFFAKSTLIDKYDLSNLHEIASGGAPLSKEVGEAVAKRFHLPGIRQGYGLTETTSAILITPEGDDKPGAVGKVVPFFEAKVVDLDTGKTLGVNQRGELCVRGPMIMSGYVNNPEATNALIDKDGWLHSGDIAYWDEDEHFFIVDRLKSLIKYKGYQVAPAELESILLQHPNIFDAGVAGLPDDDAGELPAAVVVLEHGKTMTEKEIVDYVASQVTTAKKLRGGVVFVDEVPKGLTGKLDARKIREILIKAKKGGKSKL

Sequence of Albumin (Bos taurus) (P02769 whole entry, looked up): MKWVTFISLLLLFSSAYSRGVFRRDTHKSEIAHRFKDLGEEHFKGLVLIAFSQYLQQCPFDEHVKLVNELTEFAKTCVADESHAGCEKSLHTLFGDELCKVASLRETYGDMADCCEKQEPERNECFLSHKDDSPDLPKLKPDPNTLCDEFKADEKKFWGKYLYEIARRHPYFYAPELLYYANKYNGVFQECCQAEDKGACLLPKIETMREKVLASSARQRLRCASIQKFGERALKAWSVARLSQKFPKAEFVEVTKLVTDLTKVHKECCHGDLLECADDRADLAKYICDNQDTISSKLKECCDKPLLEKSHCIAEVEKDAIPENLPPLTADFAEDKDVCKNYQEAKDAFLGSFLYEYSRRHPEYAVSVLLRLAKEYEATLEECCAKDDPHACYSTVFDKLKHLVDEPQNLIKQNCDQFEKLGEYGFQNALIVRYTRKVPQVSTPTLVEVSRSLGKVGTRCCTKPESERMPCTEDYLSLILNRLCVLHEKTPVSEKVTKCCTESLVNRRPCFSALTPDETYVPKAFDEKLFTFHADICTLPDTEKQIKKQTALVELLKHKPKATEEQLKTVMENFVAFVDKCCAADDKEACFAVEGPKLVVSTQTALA
Sequence of Fibroblast growth factor 2 (Homo sapiens) (P09038 whole entry, looked up): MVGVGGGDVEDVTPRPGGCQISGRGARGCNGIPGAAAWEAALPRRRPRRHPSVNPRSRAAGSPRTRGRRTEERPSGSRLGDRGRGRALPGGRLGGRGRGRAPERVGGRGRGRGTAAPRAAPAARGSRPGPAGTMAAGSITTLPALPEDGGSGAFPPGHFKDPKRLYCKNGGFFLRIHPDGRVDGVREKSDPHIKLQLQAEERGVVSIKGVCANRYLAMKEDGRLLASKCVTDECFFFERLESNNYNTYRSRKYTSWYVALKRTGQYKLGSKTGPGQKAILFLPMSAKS
Sequence of Focal adhesion kinase 1 (Homo sapiens) (Q05397 whole entry, looked up): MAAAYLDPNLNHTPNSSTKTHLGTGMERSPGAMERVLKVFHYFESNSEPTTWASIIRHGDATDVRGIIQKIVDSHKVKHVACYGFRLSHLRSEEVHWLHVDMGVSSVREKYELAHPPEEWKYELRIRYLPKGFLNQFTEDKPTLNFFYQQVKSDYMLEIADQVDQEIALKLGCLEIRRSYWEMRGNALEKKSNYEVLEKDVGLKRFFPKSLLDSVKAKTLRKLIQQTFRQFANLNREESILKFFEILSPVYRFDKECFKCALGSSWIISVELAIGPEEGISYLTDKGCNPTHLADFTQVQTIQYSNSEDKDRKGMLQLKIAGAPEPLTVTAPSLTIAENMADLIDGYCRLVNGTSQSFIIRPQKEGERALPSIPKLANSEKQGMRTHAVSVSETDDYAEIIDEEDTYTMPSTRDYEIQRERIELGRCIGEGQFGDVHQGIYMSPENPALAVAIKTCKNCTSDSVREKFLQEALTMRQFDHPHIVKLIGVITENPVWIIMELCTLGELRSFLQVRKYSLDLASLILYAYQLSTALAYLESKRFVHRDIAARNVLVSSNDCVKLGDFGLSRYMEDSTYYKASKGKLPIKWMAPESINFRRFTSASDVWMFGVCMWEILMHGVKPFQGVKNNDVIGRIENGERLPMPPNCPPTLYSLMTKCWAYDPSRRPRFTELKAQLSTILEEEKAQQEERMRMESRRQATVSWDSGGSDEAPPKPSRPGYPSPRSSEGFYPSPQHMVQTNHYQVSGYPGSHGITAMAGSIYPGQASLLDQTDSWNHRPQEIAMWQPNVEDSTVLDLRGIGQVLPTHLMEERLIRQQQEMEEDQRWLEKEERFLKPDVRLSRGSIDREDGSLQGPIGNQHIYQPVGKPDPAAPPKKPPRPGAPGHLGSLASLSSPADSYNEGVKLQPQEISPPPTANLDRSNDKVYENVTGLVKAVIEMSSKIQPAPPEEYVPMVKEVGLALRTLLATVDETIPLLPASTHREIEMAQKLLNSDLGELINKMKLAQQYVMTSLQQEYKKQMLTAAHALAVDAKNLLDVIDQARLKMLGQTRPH
Sequence of Follistatin (Homo sapiens) (P19883 whole entry, looked up): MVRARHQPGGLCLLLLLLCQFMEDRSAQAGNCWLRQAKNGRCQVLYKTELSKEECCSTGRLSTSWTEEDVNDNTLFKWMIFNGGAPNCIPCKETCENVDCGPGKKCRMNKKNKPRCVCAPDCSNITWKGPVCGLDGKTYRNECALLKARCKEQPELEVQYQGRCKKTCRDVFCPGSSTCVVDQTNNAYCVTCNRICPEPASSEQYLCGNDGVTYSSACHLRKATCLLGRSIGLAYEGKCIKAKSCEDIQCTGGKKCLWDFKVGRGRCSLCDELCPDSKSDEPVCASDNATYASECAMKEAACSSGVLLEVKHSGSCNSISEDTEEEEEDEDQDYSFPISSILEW
Sequence of Concanavalin-A (Canavalia ensiformis) (P02866 whole entry, looked up): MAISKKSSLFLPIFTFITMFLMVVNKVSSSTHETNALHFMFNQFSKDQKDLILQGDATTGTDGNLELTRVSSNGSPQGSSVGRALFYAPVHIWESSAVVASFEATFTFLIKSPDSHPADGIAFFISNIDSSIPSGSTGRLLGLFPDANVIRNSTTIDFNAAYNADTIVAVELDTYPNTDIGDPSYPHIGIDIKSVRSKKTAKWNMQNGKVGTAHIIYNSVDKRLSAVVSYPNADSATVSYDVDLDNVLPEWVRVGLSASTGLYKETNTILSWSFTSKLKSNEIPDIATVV

Row | Compound | composite z-score [1] | composite Z-score [2] | composite z-score [3] | composite z-score [4] | composite z-score [5] | composite z-score [6] | composite z-score [7] | composite z-score [8] | composite z-score [9] | composite z-score [10] | composite z-score [11] | composite z-score [12] | composite z-score [13] | composite z-score [14] | composite z-score [15] | composite z-score [16] | z-score [17] | composite z-score [18] | composite z-score [19] | z-score [20]
1 | CO[C@H]1C[C@@H]2C[C@H](O)CC(CC(=O)O[C@@H](C=CCC(C)C)C[C@@H]3CC[C@H](C)[C@@H](C1)O3)O2 | 0.603 | -0.349 (inactive) | 0.0824 | -0.193 | 0.276 | 1.12 | -0.0223 | 1.3 | 0.629 | 0.389 | 0.583 | 0.959 | 0.122 | 0.707 | 0.719 | 0.361 | -0.589 | 0.749 | 0.0954 | -0.0042 (inactive)
2 | COc1ccc(O[C@H]2C=C[C@@H](c3ccccc3)O[C@@H]2COC(=O)CCC(C)=NOC[C@@H](O)COCc2ccco2)cc1 | 0.214 | -0.22 (inactive) | -0.919 | -0.271 | -0.888 | -1.8 | -0.875 | -0.875 | -3.04 | -2.57 | 0.614 | -0.99 | -0.814 | -3.44 | -2.77 | -2.63 | -0.424 | -1.58 | -0.674 | -0.49 (inactive)
3 | COC(=O)[C@H](C)NC(=O)CCC1CC(OC(=O)NCc2cccc3ccccc23)CC2(CCCC(COC(=O)NCCCN3CCCC3=O)O2)O1 (stereo not given in full) | 0.559 | -0.0448 (inactive) | 0.0485 | -0.132 | 0.378 | 0.519 | 0.0377 | 1.32 | 0.131 | 1.1 | 0.383 | 1.11 | 0.926 | 0.821 | 0.413 | 0.0982 | -0.262 | 1.23 | 0.485 | 0.86 (inactive)
4 | C[C@@H]1C=CCC(=O)OC[C@H](C)C(=O)N[C@@H](Cc2ccccc2)C(=O)OC1 | -0.568 | 0.398 (inactive) | -0.133 | -0.0995 | -0.187 | -0.355 | 0.552 | -0.124 | 0.981 | 0.12 | -0.044 | -0.203 | -0.0171 | 0.0608 | 0.927 | 0.589 | -0.00638 | 0.432 | 0.0031 | -0.0028 (inactive)
5 | CON=C1c2cc(OC)ccc2O[C@H](c2cccc(OC)c2)[C@H]1O | -0.181 | 0.133 (inactive) | 0.123 | 0.0267 | 0.11 | 0.275 | 0.332 | 0.415 | 0.707 | 0.267 | 0.293 | 0.416 | 0.197 | 0.273 | 0.587 | 0.675 | 0.314 | 0.6 | 0.208 | -2.9 (inactive)
6 | CC(=O)OC[C@H]1O[C@H](CC=NOC[C@@H](O)COCc2ccco2)C=C[C@@H]1OC(C)=O | 0.037 | 0.328 (inactive) | 0.282 | -0.0022 | -0.287 | -0.37 | -0.14 | 0.586 | 1.46 | -0.389 | 0.526 | -0.193 | 0.0925 | -0.629 | 1.38 | 1.54 | 0.548 | 1.52 | -0.327 | 0.642 (inactive)
7 | COCC#Cc1ccc([C@@H]2N[C@H](C(=O)O)CC[C@H]2C)cc1 | -0.202 | -0.165 (inactive) | -0.0605 | -0.144 | -0.148 | -0.336 | -0.384 | -0.377 | 0.305 | -0.691 | -1.01 | 0.307 | 0.547 | -0.426 | 0.273 | -0.0471 | 2.23 | 0.0859 | -0.389 | -1.77 (inactive)
8 | C=CC[C@@H]1C=C[C@H](Oc2ccc(C)cc2)[C@@H](COC(=O)NCc2cccc3ccccc23)O1 | 0.427 | 0.339 (inactive) | -0.0328 | -0.127 | 0.023 | 0.502 | -0.106 | -0.256 | 0.338 | -0.749 | 1.21 | 0.703 | 0.433 | 0.216 | 0.285 | 0.07 | 1.34 | 0.574 | 0.115 | -0.0167 (inactive)
9 | COC(=O)CC=C[C@@H](C)[C@@H](C=NOC(C)CN1CCCc2nc(C)c(C)cc21)NS(=O)(=O)c1ccc(C)cc1 (stereo not given in full) | -0.515 | 0.964 (inactive) | 0.033 | 0.0098 | -0.19 | 0.726 | 0.416 | 1.14 | 0.641 | 0.0308 | 2.64 | 0.549 | 0.299 | 0.451 | 0.789 | 0.533 | 0.835 | 0.765 | 0.11 | 0.679 (inactive)
10 | CCCNC(=O)OC[C@H]1O[C@H](CCON=C2c3cc(OC)ccc3O[C@H](c3cccc(OC)c3)[C@H]2O)C=C[C@@H]1Oc1ccc(OC)cc1 | 0.491 | 3.22 (inactive) | 0.219 | 0.0889 | 0.137 | 1.24 | 0.812 | 0.956 | 0.366 | 0.493 | 2.07 | 0.824 | 0.222 | 0.618 | 0.418 | 1.11 | 1.2 | 0.292 | 0.228 | 0.652 (inactive)
11 | C[C@@H]1CC[C@H]2C(=O)O[C@@H](COc3ccc(C(C)(C)C)cc3)CN2[C@H]1c1ccc(Br)cc1 | 0.425 | 0.289 (inactive) | -0.0663 | -0.164 | -0.0795 | 1.39 | 0.21 | 0.292 | 0.329 | 0.721 | -0.0988 | -0.153 | -0.171 | 0.407 | 0.0252 | 0.0914 | 0.784 | 0.135 | 0.0196 | 0.104 (inactive)
